Compound activity (PubChem)
Many of the other results were omitted from the sample, so hits are more common in it than they were.
CBX7 inh – CBX7 chromodomain binding inhibitors, primary screen, biochemical, AlphaScreen | Chromobox protein homolog 7 (Homo sapiens), O95931 | AlphaScreen His6-CBX7 / biotin-H3K27me3 peptide binding; hits give low values | normalised signal (fraction of DMSO) (concentration not given with the values) | actives 1.1% (n = 66,000) | AID 1224903, 2016; in the data active = normalised signal below about 0.5
Target sequence (O95931 whole entry, looked up): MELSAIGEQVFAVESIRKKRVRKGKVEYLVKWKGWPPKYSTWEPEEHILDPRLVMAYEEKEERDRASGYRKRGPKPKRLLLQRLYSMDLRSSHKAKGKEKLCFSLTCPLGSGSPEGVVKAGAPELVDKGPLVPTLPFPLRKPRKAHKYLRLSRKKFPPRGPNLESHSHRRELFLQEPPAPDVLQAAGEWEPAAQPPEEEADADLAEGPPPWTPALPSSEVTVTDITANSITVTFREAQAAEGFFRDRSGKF
The depositor's hits bear a star.

SMILES	CBX7 inh
CCOC(=O)C1CCN(C(=O)CN2C(=O)COc3ccc(S(=O)(=O)N4CCOCC4)cc32)CC1	0.97
Cc1nc2sccn2c1-c1csc(Nc2ccc(Cl)cc2)n1	0.75
COc1cccc(-n2c(-c3ccc(C)cc3)cc3c2CC(C)(C)CC3=O)c1	0.35*
O=C(NCc1nc2ccccc2[nH]1)c1ccc(F)cc1	0.96
O=C(CC(Sc1cccc2cccnc12)c1ccc(OC(F)F)cc1)c1ccco1 (stereo not given)	0.0051*
CCCCSc1oc(-c2ccc(C)cc2)nc1S(=O)(=O)c1ccccc1	1.2
CCOC(=O)c1c(C)nc2nonc2c1N	0.95
COc1cc(C)c(S(=O)(=O)NCCc2c(C)[nH]c3ccc(C)cc23)cc1C	0.38*
CCCCCCCNC(=O)CC(C(=O)N1CCc2ccccc21)n1ccnc1 (stereo not given)	0.88
Oc1cccc(Nc2nnc(-c3ccc(Cl)cc3)c3ccccc23)c1	0.54
c1ccc(-c2nnc3sc(-c4cnccn4)nn23)cc1	1
Cc1ccc(NC(=O)CS(=O)(=O)c2nc(-c3ccc(C)cc3)cn2-c2cccc(Cl)c2)cc1	0.64
CCc1cc2c(C)cc(=O)oc2c(CN2CCCCCC2)c1O	0.96
CCOc1cc([N+](=O)[O-])cc2c1C(=O)Nc1ccccc1O2	0.88
CC1CCCCN1CCCNC(=O)c1ccc2c(c1)NC(=O)CS2 (stereo not given)	1
COc1ccc(C2C(=O)N(C3CCCCC3)CC(=O)N2Cc2ccccc2OC)cc1 (stereo not given)	0.95
O=S(=O)(c1cccc(Cl)c1)N(CCCN1CCOCC1)Cc1cccs1	0.87
CCC(=C(c1ccc(OC)cc1)c1ccc(OC)cc1)c1cn(CCN(C)C)c2ccccc12	0.32*
Cc1cc(C)cc(-c2nc(-c3ccccn3)no2)c1	0.97
COc1ccccc1-c1coc2c(CN3CC(C)OC(C)C3)c(O)ccc2c1=O (stereo not given)	1
COc1ccc(OCC(O)CN2CCCCC2)cc1 (stereo not given)	1
COc1ccc(Nc2cc(C(=O)NCCCN(C)Cc3ccccc3)c3ccccc3n2)cc1OC	0.44*
CCOc1ccc(CNC(=O)CCCc2cn(C)c3ccccc23)cc1OC	0.87
CC1=Nc2cc(C(=O)NCCCN3CC(C)CC(C)C3)ccc2Sc2ccc(Cl)cc21 (stereo not given)	1.3
Cc1cccn2c(Nc3ccc4c(c3)OCCO4)c(-c3ccsc3)nc12	0.93
SMILES	CBX7 inh
CCn1c(C(=O)N2CCCC(C(=O)N3CCN(c4cccc(C)c4)C(C)C3)C2)cc2sccc21 (stereo not given)	0.6
CCN(Cc1ccccc1)S(=O)(=O)c1ccc(C(=O)Nc2nnc(-c3cccc(OC)c3)o2)cc1	0.96
CCCCC(NC(C)=O)c1nc2ccccc2n1Cc1ccccc1C (stereo not given)	1.2
COc1ccc2[nH]c(C)c(CCNC(=O)Cn3nc(C(F)(F)F)c4c3CCCC4)c2c1	0.72
O=C1CC(c2ccc(S(=O)(=O)NC(c3ccccc3)c3ccccc3)cc2)CN1 (stereo not given)	1
O=C(Nc1ccc2oc(-c3ccccc3Cl)nc2c1)c1ncn[nH]1	0.043*
Cc1ccnc(Nc2nc(-c3ccc(C(C)C)cc3)cs2)c1	0.87
O=C(Nc1ccccn1)C1c2ccccc2C(=O)N2CCc3ccccc3C12 (stereo not given)	0.87
O=C(NCCC1=CCCCC1)c1csc2c1CCCC2	1.1
Cc1ccn2c(NC(=O)c3ccc(F)cc3)c(-c3ccccc3)nc2c1	1.2
Cc1ccc(NCC(O)Cn2c3c(c4cc(C)ccc42)CCCC3)cc1 (stereo not given)	0.6
Cc1ccc(-c2nnc(OCc3ccccc3)c3ccccc23)cc1S(=O)(=O)N(C)C	0.99
Cc1cccc(Nc2nc(-c3c(C)nc4ccccn34)cs2)c1	1
CCOc1ccc(Nc2nc(-c3c(C)nc4sccn34)cs2)cc1	0.67
COc1ccccc1-c1c(C)nn2c(NCc3cccnc3)cc(C)nc12	1.1
Cc1nnc(Nc2cccc(O)c2)c2ccccc12	1
O=C(Nc1ccc(N2CCOCC2)cc1)c1ccc(-c2ccc(F)cc2)o1	0.89
Cc1ccnc(Nc2nc(-c3sc(N)nc3C)cs2)c1	0.4*
COc1ccc(Nc2cc(C(=O)NCCN(Cc3ccccc3)C(C)C)c3ccccc3n2)cc1OC	0.54
O=C(CS(=O)(=O)c1nc(-c2ccccc2)cn1-c1ccc(Cl)cc1)Nc1ccccc1F	0.48*
Cc1cc(S(=O)(=O)Nc2ccc3oc4c(c3c2)CC(C)CC4)ccc1Cl (stereo not given)	0.99
Nc1ccc(-c2ccc(-c3cnc4ccccc4n3)cc2)cc1	0.15*
COc1ccc(C(=O)NCCc2c(C)[nH]c3ccc(OCc4ccccc4)cc23)cc1OC	0.52
CN(Cc1ccccc1)S(=O)(=O)c1ccc(C(=O)Nc2nnc(C3CC3)o2)cc1	0.5
COCc1nnc(NC(=O)c2ccc(S(=O)(=O)N3CCCCCC3)cc2)o1	0.066*
SMILES	CBX7 inh
COc1ccc(-c2n[nH]c(C)c2-c2ccc3c(c2)OCCCO3)c(O)c1	0.45*
COCCNC(=O)CN1C(=O)CSc2ccc(S(=O)(=O)N(C)C3CCCCC3)cc21	1
COc1ccc(CNc2oc(COc3cccc(C)c3)nc2C#N)cc1	0.67
O=C1Nc2ccccc2OC1CC(=O)N1CCN(c2ncccn2)CC1 (stereo not given)	0.95
Cc1ccc(-c2cc(C(=O)NCCCN3CCOCC3)c3ccccc3n2)c(C)c1	1
COc1ccc(N2CCN(C(c3cccs3)C(C)NS(=O)(=O)c3ccc(F)cc3)CC2)cc1 (stereo not given)	0.49*
O=C(CCCN1C(=O)c2ccccc2C1=O)Nc1c2c(nc3c1CCC3)CCC2	1.1
Cc1ccc(-c2nc(S(=O)(=O)c3ccc(F)cc3)c(SCC(C)C)o2)cc1	1.1
Cc1cccc(N2CCN(C(=O)C3=CCN(S(=O)(=O)c4ccc(F)cc4)CC3)CC2C)c1 (stereo not given)	0.92
O=C(Nc1nc(-c2nc3ccccc3s2)cs1)c1ccc(S(=O)(=O)N2CCCCCC2)cc1	1.1
CCc1nnc(NC(=O)c2ccc(S(=O)(=O)N(CC(C)C)CC(C)C)cc2)o1	0.1*
CCc1ccc(S(=O)(=O)Nc2ccc3oc4c(c3c2)CC(C(C)(C)C)CC4)cc1 (stereo not given)	0.78
COc1ccc(OCC(O)CN2CCCCCC2)cc1 (stereo not given)	0.74
O=C(CCCN1C(=O)c2cccnc2C1=O)Nc1cccc(Cl)c1	0.8
CCCCC(=O)Nc1c2c(nc3c1CCC3)CCCC2	1
CCOC(=O)c1c(CC(C)C)csc1NC(=O)c1ccc(C)cc1	1.1
Oc1ccc(-c2nc(-c3ccccc3)c(-c3ccc(Br)cc3)[nH]2)cc1	0.46*
CCN(CCCNC(=O)CCn1c(=O)[nH]c2ccccc2c1=O)c1cccc(C)c1	1
c1ccc(Nc2nc(-c3cccs3)cs2)cc1	0.9
CCOC(=O)Cn1c(=O)c(-c2ccccc2NCc2ccccc2)nc2ccccc21	0.98
COc1ccc(OC)c(NC(=O)CN2C(=O)CC(C)(C)Sc3ccccc32)c1	0.9
Cc1ccc(CNc2ccc3c(c2)ncn3C(C)(C)C)cc1	0.41*
Cc1ccc(-c2nc3ncccn3c2Nc2c(C)cccc2C)cc1	0.9
CCCN1CCN(C(=O)C2CCN(S(=O)(=O)c3c(C)noc3/C=C/c3cccs3)CC2)CC1	0.92
Cc1ccc(-c2nc(N3CCOCC3)nc3ccccc23)cc1	1.5
Cc1ccc(Nc2c(-c3ccc(N4CCOCC4)cc3)nc3cc(C)ccn23)cc1	0.84
CCOC(=O)c1ccc2c(c1)nc(C1CCN(S(=O)(=O)c3ccc(C)cc3)CC1)n2C1CCCCC1	0.9
CN1CCN(CCCNC(=O)CC(C(=O)N2CCc3ccccc32)n2ccnc2)CC1 (stereo not given)	0.98
COc1ccccc1C(CCNCc1ccc(OC(C)C)cc1)c1ccc2c(c1)OCO2 (stereo not given)	0.17*
